Source: PubChem (National Center for Advancing Translational Sciences (NCATS))
PNC inhibitor = perinucleolar compartment assembly inhibition; PC3M PTB-GFP, PNC prevalence imaging, 16 h; stronger effect = lower value; activity change (PNC), negative = inhibition, % at 10 µM; hit rate 3.1% among 140,000;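 active = readout at or below -70, meaning at least 70% loss of cells showing the perinucleolar compartment, a nuclear body marking cancer cells; inconclusive = readout between -30 and a set limit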
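Read-out is percentage of cells bearing a perinucleolar compartment, from automated 20x imaging of fixed, Hoechst-stained PC3M PTB-GFP cells. Cells were seeded 4 h, then exposed 16 h to compound (23 nl of library stock) in duplicate plates.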
HTT aggregate = reduces HttQ103-GFP aggregates in PC12 cells; PC12 HttQ103-GFP aggregates, Acumen cytometry, 40 h; Potency, µM (series often up to 46.1 µM), usual class: inhibitors; hit rate 1.1% among 220,000; also: nearly all actives have a fitted effect of over 60% in size
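Aggregate formation scored by laser-scanning cytometer (488 excitation, 500–530 emission) in lysed PC12 cells expressing Q103-GFP after 100 nM tebufenozide induction; library tested in dose series, with ATPLite reagent added in the multiplex.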
HTT ATP protect = protects HTT-Q103 PC12 cells, measured by ATP. PC12 HTT-Q103 induced, cytoprotection, ATP luminescence, 40 h. Potency, µM (series often up to 56.4 µM), actives largely listed as activators. hit rate 0.14% among 230,000; also: nearly all actives have a fitted effect of over 45% in size
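Compounds were screened for protection of PC12 cells against cell death after tebufenozide induction (100 nM final) of mutant Huntingtin exon 1 (Q103) fused to GFP.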
CBFb-RUNX1 inh = blocks binding between human CBF-beta and RUNX1. Q01196+Q13951. AlphaScreen CBFb-His/RUNX1-biotin binding, biochemical. Potency, µM (top dose mostly 59.8 µM), most hits filed as inhibitors. 230,000 tested, under 10 active
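AlphaScreen proximity signal reports loss of binding between His-tagged CBF-beta and biotin-labelled RUNX1, each at 30 nM. Proteins are pre-associated for 20 minutes, compounds added for 15 minutes, then beads for 90 minutes, all at ambient temperature.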
HPGD inh = HPGD (human) dehydrogenase inhibition | purified HPGD, NADH fluorescence kinetic, PGE2 substrate | Potency, µM, usual class: inhibitors | hit rate 4.3% among 150,000 | AID 894; active = well fitted inhibition curve with a large enough effect, not every such curve was filed as active; inconclusive = small, poorly fitted or top-dose-only effect, or another doubt; inactive = no such curve, though single readings can be large or run the other way
Target sequence (P15428 whole entry, looked up): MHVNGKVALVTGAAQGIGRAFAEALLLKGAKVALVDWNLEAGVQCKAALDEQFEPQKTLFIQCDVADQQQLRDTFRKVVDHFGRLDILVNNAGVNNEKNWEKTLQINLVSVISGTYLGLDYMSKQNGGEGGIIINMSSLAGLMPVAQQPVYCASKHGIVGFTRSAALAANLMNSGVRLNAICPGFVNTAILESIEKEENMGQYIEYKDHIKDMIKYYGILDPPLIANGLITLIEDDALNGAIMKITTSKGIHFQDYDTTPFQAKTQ
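NADH formation kinetics: reaction with 30 uM PGE2 and 1 mM NAD+ (final), 20 nM enzyme, Tris-HCl pH 8 with Tween 20, after 15 min compound preincubation at room temperature. Fluorescence change, last versus first of five reads.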
ALDH1A1 block = ALDH1A1 (human) enzyme inhibition; P00352; Purified ALDH1A1, NADH fluorescence, propionaldehyde substrate; Potency, µM (series often up to 75.3 µM), most hits filed as inhibitors; hit rate 7.3% among 220,000; AID 1030; active = well fitted inhibition curve with a large enough effect, not every such curve was filed as active; inconclusive = small, poorly fitted or top-dose-only effect, or another doubt; inactive = no such curve, though single readings can be large or run the other way
Numbers stand for hits; 0 = inactive; ? = inconclusive; - = no result shown; [ ] = remark or other dose. An excerpt weighted towards active compounds, which were near 11% of everything screened. Unless noted, calls follow the shape of the dose curve; as a rule, active = well fitted curve in the direction sought with a large enough effect; inconclusive = small, poorly fitted or top-dose-only effect, or another doubt; inactive = no such curve, though single readings can be large; an effect the other way counts as inactive or inconclusive.

SMILES | PNC inhibitor | HTT aggregate | HTT ATP protect | CBFb-RUNX1 inh | HPGD inh | ALDH1A1 block
C[C@H](Cc1nc2c(cnn2-c2ccccc2Cl)c(=O)[nH]1)C(F)(F)F | - | - | - | 0 | - | -
CCOc1ccc(N2C(=O)CC(SCC(=O)O)C2=O)cc1 (configuration not stated) | - | 0[9.22 µM] | 0[10 µM] | 0 | - | ?
CCOC(=O)/C=C/C(=O)OCC(=O)Nc1ccc(Cl)cc1Cl | - | 0 | 0[10 µM] | 0 | - | 25µM
O=C(O)[C@H](Cc1c[nH]c2ccccc12)N1C(=O)C2=CCCC=C2C1=O | - | - | - | 0 | - | -
CCS(=O)(=O)c1nc(S(=O)(=O)c2ccc(Cl)cc2)c(NCc2ccccn2)s1 | - | 0 | 0 | 0 | - | 13µM
O=C(CSc1nc2ncccc2[nH]1)c1ccc(F)cc1 | 0 | 0 | 0 | 0 | 0 | ?
CCN1C(=O)c2ccc(C(=O)Nc3nccs3)cc2C1=O | ? | 0 | 0[0.074 µM] | 0 | 0 | 4.5µM
O=C(CSc1nnnn1C1CCCC1)NCc1ccc2c(c1)OCO2 | ? | 0 | 0[10 µM] | 0 | 0 | 20µM
O=C(Nc1ccc(Cl)cc1)c1cc(S(=O)(=O)N2CCOCC2)cs1 | 0 | 10µM | 0 | 0 | 0 | 0
O=C(c1ccco1)N1CCN(C(c2cccs2)c2nnnn2C2CCCC2)CC1 (configuration not stated) | 0 | 0 | 0[10 µM] | 0 | 0 | ?
O=C(COC(=O)c1ccc([N+](=O)[O-])o1)Nc1nc2ccccc2s1 | - | 0[9.22 µM] | 0[10 µM] | 0 | - | 31.6µM
O=C(CN1CCN(S(=O)(=O)c2cc(Cl)ccc2Cl)CC1)Nc1ccc2c(c1)OCCO2 | 0 | 0 | 0[10 µM] | 0 | 0 | 8.9µM
Cc1ccc(CSCc2ccc(C(=O)NC3CCCC3)o2)cc1 | - | 0 | 0 | 0 | - | 22µM
Cc1ccc(Nc2ncnc3ccccc23)cc1 | - | 0[9.22 µM] | 0[10 µM] | 0 | - | 0
CCn1c(SCC(N)=O)nnc1-c1ccc(S(=O)(=O)N2CCN(C)CC2)cc1 | ? | 0 | 0[10 µM] | 0 | 0 | ?
COc1cc(C(=O)CSc2nnc(-c3ccc(O)cc3)n2CC2CCCO2)ccc1NC(C)=O (configuration not stated) | ? | 0 | 0[10 µM] | 0 | 0 | ?
COC(=O)c1ccccc1NC(=O)CSc1n[nH]c(CC(C)C)n1 | 0 | 0 | 0 | 0 | 0 | 0
NC(N)=NCCC[C@H](N)C(=O)NCC(=O)N[C@@H](CC(=O)O)C(=O)O | - | - | - | 0 | - | -
O=C(CSc1nnnn1C1CCCCC1)NCc1ccc2c(c1)OCO2 | 0 | 0 | 0[10 µM] | 0 | 0 | 14.1µM
COCCN=C1Sc2nc3c(C)cccc3cc2CN1Cc1ccco1 | 0 | ? | ? | 0 | 22.4µM | 3.55µM
O=[N+]([O-])c1ccccc1CN1CCN(Cc2c[nH]c3ccccc23)CC1 | - | 8.9µM | 0 | ? | - | ?
COc1ccc2cc3c(N)nn(C(=O)Cc4c[nH]c5ccccc45)c3nc2c1 | - | 3.16µM | 0[10 µM] | 0 | - | -
Cc1ccc(CSc2nc3c(c(=O)[nH]2)CCC3)cc1 | 0 | 0[9.22 µM] | 0 | 0 | 10µM | 0
CC(=O)c1sc(NC(=O)c2ccccc2)nc1-c1ccccc1 | - | 0 | - | 0 | - | ?
COC(=O)c1ccc(NC(=O)C2CCCO2)cc1 (configuration not stated) | 0 | 0 | 0 | 0 | ? | 0
COc1ccc(COC(=O)N/N=C2/C[C@@H](O)[C@@H](O)[C@@H]3[C@@H]4C(=O)N(C5CCCCC5)C(=O)[C@H]4CC[C@@H]23)cc1 | - | - | 0[10 µM] | 0[13.1 µM] | - | 0[13.5 µM]
CCCCc1nc2c(c3c1C[C@H](C)OC3)CN(S(=O)(=O)c1c(C)noc1C)CC2 | - | - | 0[10 µM] | 0[13.1 µM] | 0 | 0[13.5 µM]
CN(C)c1ccc(NC(=O)CSc2nc(N)c(C(=O)Nc3ccc(N(C)C)cc3)s2)cc1 | 0 | ? | 0 | ? | 0 | 25µM
COc1ccc2nc(Nc3nc(C)c(C(C)=O)s3)sc2c1 | 0 | 0 | 0 | 0 | ? | ?
